Assay outcomes from PubChem BioAssay.
Shown are actives, neighbours in structure and some others; about 19% of the full set was active somewhere.
TDP1 block = inhibitors of human tyrosyl-DNA phosphodiesterase TDP1; 0.28% of 350,000 active; Potency, µM (doses to about 130 µM), actives largely listed as inhibitors; Q9NUW8; AID 485290; recombinant TDP1, AlphaScreen DNA substrate cleavage; also: nearly all actives have a fitted effect of over 40% in size
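Enzyme-compound mixtures sat 15 min at room temperature, followed by a 5 min reaction with 15 nM final substrate and 10 min with AlphaScreen beads. Recombinant human Tdp1 was used at 1 nM final.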
Gal4-VP16 FLuc = Gal4-VP16 reporter inhibition counter-screen; Drosophila S2 Gal4-VP16 UAS-luciferase, luminescence, 20 h; Potency, µM (highest dose often 53.6 µM), hits mostly inhibitors; 3.5% of 310,000 active; AID 2546;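 also: Gal4-VP16 expression switched on by copper sulfate through the metallothionein promoter; nearly all actives have a fitted effect of over 50% in size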
DT40 TDP1 no CPT = qHTS for Inhibitors of human tyrosyl-DNA phosphodiesterase 1 (TDP1): qHTS in cells in absence of CPT. 15% of 420,000 active. AID 686978, 2013. Potency, µM (top dose mostly 46.2 µM), hits mostly inhibitors. DT40 Tdp1-/- hTDP1 cells, no CPT, ATP luminescence, 48 h; also: nearly all actives have a fitted effect of over 55% in size
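Stably hTDP1-transfected Tdp1-null chicken DT40 cells were treated with library compounds minus camptothecin and grown for at least 48 hr at 37 °C, after which cellular ATP was quantified by luminescence.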
RORgamma inh = ROR gamma (mouse) transcription inhibition | Drosophila S2 Gal4-RORgamma UAS-luciferase reporter, 20 h | Potency, µM (top dose mostly 53.6 µM), usual class: inhibitors | 5.4% of 310,000 active | AID 2551; also: nearly all actives have a fitted effect of over 60% in size
Target sequence (P51450 whole entry, looked up, the tested form may be a part): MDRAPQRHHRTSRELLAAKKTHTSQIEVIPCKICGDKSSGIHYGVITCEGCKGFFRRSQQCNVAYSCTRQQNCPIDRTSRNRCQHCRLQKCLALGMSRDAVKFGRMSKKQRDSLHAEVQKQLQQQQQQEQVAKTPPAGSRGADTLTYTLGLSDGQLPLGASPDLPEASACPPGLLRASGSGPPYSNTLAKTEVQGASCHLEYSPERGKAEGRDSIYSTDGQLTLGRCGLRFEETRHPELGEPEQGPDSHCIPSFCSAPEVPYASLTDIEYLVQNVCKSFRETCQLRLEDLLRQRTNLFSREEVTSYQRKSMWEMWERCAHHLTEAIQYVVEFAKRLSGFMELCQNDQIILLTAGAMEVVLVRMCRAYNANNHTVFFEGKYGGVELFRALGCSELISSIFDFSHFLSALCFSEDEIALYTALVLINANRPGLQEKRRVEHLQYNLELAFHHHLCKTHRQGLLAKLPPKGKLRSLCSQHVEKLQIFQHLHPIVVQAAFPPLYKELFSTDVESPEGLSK
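Luciferase reporter read in Schneider cells carrying Gal4-RORγ (mouse) and UAS-Photinus luciferase; cells given compound 1 h before 700 uM copper sulfate induction, then incubated 20 h at ambient temperature.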
TDP1 cell CPT = DT40-hTDP1 cell growth loss with CPT; AID 686979; chicken DT40 Tdp1-/-;hTDP1 cells + 20 nM CPT, ATP luminescence, 48 h; 12% of 420,000 active; Potency, µM (series often up to 46.2 µM), usual class: inhibitors; also: nearly all actives have a fitted effect of over 55% in size
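Cell growth measured by CellTiter-Glo luminescence after a minimum 48 h, 37 C compound exposure with 20 nM CPT in Tdp1-knockout DT40 cells stably expressing hTDP1, seeded 400/well; qHTS titration format.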
Of the large screens only hits and unclear results are named; the others gave an inactive call. Calls follow the shape of the dose curve; as a rule, active = well fitted curve in the direction sought with a large enough effect; inconclusive = small, poorly fitted or top-dose-only effect, or another doubt; inactive = no such curve, though single readings can be large; an effect the other way counts as inactive or inconclusive.

CCN1CNC(=S)N(c2cccc(C)c2)C1	DT40 TDP1 no CPT inconclusive, RORgamma inh inconclusive
Cc1c(N=C2NN=C(c3c[nH]c4ccccc34)CS2)c(=O)n(-c2ccccc2)n1C	none
Cc1nc2ccccc2n1/N=C/c1ccc([N+](=O)[O-])o1	DT40 TDP1 no CPT 2.9µM, TDP1 cell CPT 1.8µM (no result: TDP1 block, Gal4-VP16 FLuc, RORgamma inh)
Cc1cc(C)c(C)c(OCC(=O)NCCN(C)C)c1	DT40 TDP1 no CPT inconclusive
COc1ccc(C(CNC(=O)c2oc3ccccc3c2C)N2CCCCC2)cc1 (centres undefined)	DT40 TDP1 no CPT 23µM, TDP1 cell CPT 16µM (no result: Gal4-VP16 FLuc, RORgamma inh)
CCOc1ccc(CN(C)c2nc(-c3cccnc3)nc3ccccc23)cc1OC	DT40 TDP1 no CPT inconclusive, TDP1 cell CPT 13µM
O=C(Nc1nc2ccc([N+](=O)[O-])cc2s1)C1CCCO1 (centres undefined)	none
CCC(CC)C(=O)N(C)c1c(C)nc2c(OCc3cccc(Cl)c3)cccn12	DT40 TDP1 no CPT 12µM, TDP1 cell CPT 21µM (no result: TDP1 block, Gal4-VP16 FLuc, RORgamma inh)
O=C(CSc1nnc(-c2ccc(Br)cc2)o1)N1CCN(C(=O)c2ccco2)CC1	DT40 TDP1 no CPT 18µM, TDP1 cell CPT inconclusive
O=C(Nc1ncccn1)C1c2ccccc2Oc2ccccc21	none
CCCOC1(NC(=O)c2ccccc2)C(C)=CC(=O)C=C1C	DT40 TDP1 no CPT inconclusive, TDP1 cell CPT 23.1µM
Cc1cc(N2CCC(C)CC2)nc2ccc(NC(=O)CCC(=O)N3CCN(c4cccc(C(F)(F)F)c4)CC3)cc12	DT40 TDP1 no CPT 2.3µM, TDP1 cell CPT 3.3µM (no result: Gal4-VP16 FLuc, RORgamma inh)
O=C(NCc1ccccc1)c1c[nH]c2cc3c(cc2c1=O)OCCO3	Gal4-VP16 FLuc inconclusive, RORgamma inh inconclusive
O=C1c2ccccc2C(=O)N1c1ncc(Cc2ccc(Cl)cc2)s1	DT40 TDP1 no CPT inconclusive, TDP1 cell CPT 18.4µM
O=C(NNC(=O)c1cc2cc(Br)ccc2oc1=O)c1ccc(O)cc1O	TDP1 block 25µM, Gal4-VP16 FLuc inconclusive, DT40 TDP1 no CPT 9.2µM, RORgamma inh 10µM, TDP1 cell CPT 5.2µM
COc1ccc(CC(=O)NCCc2csc(-c3ccc(C(F)(F)F)cc3)n2)cc1	none (no result: Gal4-VP16 FLuc, DT40 TDP1 no CPT, RORgamma inh, TDP1 cell CPT)
COc1cccc(-c2cc(NCc3ccc(OC)cc3OC)ncn2)c1	DT40 TDP1 no CPT 13µM, TDP1 cell CPT 10µM (no result: TDP1 block)
CN(C)c1ccc(NC(=O)Cn2c(SCc3ccccc3F)nc3cccnc32)cc1	DT40 TDP1 no CPT inconclusive, TDP1 cell CPT inconclusive (no result: Gal4-VP16 FLuc, RORgamma inh)
CC1COc2ccccc2N1S(=O)(=O)c1ccc(Cl)cc1 (centres undefined)	DT40 TDP1 no CPT 23.1µM
Cc1ccccc1Cn1nc(C)c(NC(=O)C2(C)CC2(Cl)Cl)c1C (centres undefined)	none
Cc1ccc(S(=O)(=O)CCC(=O)N2CCN(c3ccccc3F)CC2)cc1	none
CC1C(c2ccccc2)N(C)C(c2ccccc2)CC1(O)c1ccc(F)cc1 (centres undefined)	Gal4-VP16 FLuc inconclusive, DT40 TDP1 no CPT inconclusive, TDP1 cell CPT inconclusive
COc1cccc(-c2nc(-c3ccc4c(c3)NC(=O)CO4)cs2)c1	Gal4-VP16 FLuc inconclusive, DT40 TDP1 no CPT 5.2µM, TDP1 cell CPT 8.2µM
COC(=O)c1cccc(N2C(=O)c3ccccc3S2(=O)=O)c1	none
O=C(CSc1nnc(-c2ccncc2)n1-c1ccccc1)N1CCN(c2ccc(Cl)cc2)CC1	DT40 TDP1 no CPT 18µM, TDP1 cell CPT inconclusive
O=c1oc(CCCO)cc2ccc(C#CC3(O)CCCCC3)cc12	DT40 TDP1 no CPT 18µM, TDP1 cell CPT inconclusive (no result: Gal4-VP16 FLuc, RORgamma inh)
COc1ccc(S(=O)(=O)N2CCN(Cc3nc4ccc(C)cc4o3)CC2)cc1Cl	DT40 TDP1 no CPT inconclusive, TDP1 cell CPT 18µM (no result: Gal4-VP16 FLuc, RORgamma inh)
Cc1cccc(OCc2nnc(SCC(=O)N3c4ccccc4Sc4ccc(Cl)cc43)o2)c1	DT40 TDP1 no CPT inconclusive, TDP1 cell CPT inconclusive
COC(=O)c1ccc(/C=N/NC(=O)C2CC(=O)N(c3ccc(F)cc3)C2)cc1 (centres undefined)	none
c1ccc(-n2nnnc2Oc2cccc3cccnc23)cc1	Gal4-VP16 FLuc 4.5µM, RORgamma inh 7.1µM
OC(COc1ccc2c(c1)OCO2)CN1CCN(c2ccccc2)CC1 (centres undefined)	none
CC1CC1C(=O)N(C)CC(=O)Nc1cccc(F)c1 (centres undefined)	none (no result: Gal4-VP16 FLuc, RORgamma inh)
CCc1nc2ccccc2n1CC1CC1(Cl)Cl (centres undefined)	RORgamma inh 7.1µM
CC1=C(C(=O)Nc2ccc(C(=O)NC(C)c3ccccc3)cc2)SCCO1 (centres undefined)	none (no result: TDP1 block)
CCCCC[C@H](O)/C=C/[C@H]1[C@H](O)CC(O)[C@@H]1C/C=C\CCCC(=O)O (some centres undefined)	none (no result: Gal4-VP16 FLuc, DT40 TDP1 no CPT, RORgamma inh, TDP1 cell CPT)
Cc1cccc(Nc2nnc(SCC3CCCCO3)s2)c1 (centres undefined)	DT40 TDP1 no CPT inconclusive, RORgamma inh 10µM, TDP1 cell CPT 23.1µM
Cc1ccc(C)c(NC(=O)CN(C)C(=O)[C@@H](NC(=O)c2ccc(C(C)(C)C)cc2)C(C)C)c1	Gal4-VP16 FLuc inconclusive, DT40 TDP1 no CPT 18µM, RORgamma inh inconclusive, TDP1 cell CPT 23µM
CCCCOc1ccc(C(=O)Nc2ccc(OCC(=O)N3CCOCC3)cc2)cc1	Gal4-VP16 FLuc inconclusive
CCOc1ccc(-c2cccc(NS(=O)(=O)c3ccccc3[N+](=O)[O-])c2)nn1	none (no result: Gal4-VP16 FLuc, RORgamma inh)
CN1C(=O)c2ccc(C(=O)Nc3nccs3)cc2C1=O	RORgamma inh inconclusive
Cc1ccc(NC(=O)CSCc2cnn(-c3ccccc3)c2-n2cccc2)c(Cl)c1	DT40 TDP1 no CPT inconclusive, TDP1 cell CPT inconclusive (no result: Gal4-VP16 FLuc, RORgamma inh)
COc1cccc(Cc2nc3ccccc3nc2SCC(=O)N2CCc3ccccc32)c1	none (no result: Gal4-VP16 FLuc, RORgamma inh)
C/C(=N\Nc1nc(C(C)(C)C)cs1)c1ccccc1	DT40 TDP1 no CPT 23µM, TDP1 cell CPT 23µM (no result: Gal4-VP16 FLuc, RORgamma inh)
Cc1cccc(Cn2c(CN3CCCC(C)C3)nc3c2c(=O)n(C)c(=O)n3C)c1 (centres undefined)	DT40 TDP1 no CPT inconclusive, TDP1 cell CPT inconclusive (no result: Gal4-VP16 FLuc, RORgamma inh)
Cc1cc(Br)c(NC(=O)c2c(-c3c(Cl)cccc3Cl)noc2C)c(Br)c1	DT40 TDP1 no CPT inconclusive, TDP1 cell CPT 21µM
O=C(c1ccc(CS(=O)c2cccc(Cl)c2)o1)N1CCN(c2ccccn2)CC1 (centres undefined)	DT40 TDP1 no CPT 9.2µM, TDP1 cell CPT inconclusive
O=C(Nc1cccnc1)C(Cc1ccccc1)n1cccc1 (centres undefined)	TDP1 cell CPT inconclusive
